VDR inhibitor: inhibitors of human vitamin D receptor; P11473; AID 504847; Potency, µM, without a hit: max response, negative = inhibition, actives largely listed as inhibitors; 400,000 compounds, 0.93% hits; VDR-SRC2-3 peptide fluorescence polarization, 2 h
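Signal is fluorescence polarization, reporting how far test compounds block the interaction of VDR with the SRC2-3 coregulator peptide after a 2 h room-temperature incubation.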
KAT2A inh: GCN5L2 (KAT2A) acetyltransferase inhibition; Q92830; 390,000 compounds, 0.21% hits; GCN5L2 HAT assay, ThioGlo1 CoA-SH fluorescence; Potency, µM (highest dose often 58.9 µM), inactives show at the top dose activity change, negative = inhibition, usual class: inhibitors
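GCN5L2 (20nM final) in 50mM HEPES, 0.1mM EDTA pH 7.5, 0.01% Tween-20 was preincubated 15 min at room temperature with compound, then given ThioGlo1 (50uM), H3(1-25) peptide (75uM) and acetyl-CoA (70uM); CoA-thiol fluorescence (Ex340/Em540) was read at 0 and 20 min.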
TDP1 inh: blocks human tyrosyl-DNA phosphodiesterase 1; Potency, µM (series often up to 130 µM), inactives show at the top dose activity change, negative = inhibition, usual class: inhibitors; 350,000 compounds, 0.28% hits; recombinant TDP1, AlphaScreen DNA substrate cleavage; AID 485290; also: nearly all actives have a fitted effect of over 40% in size
Target sequence (Q9NUW8 whole entry, looked up): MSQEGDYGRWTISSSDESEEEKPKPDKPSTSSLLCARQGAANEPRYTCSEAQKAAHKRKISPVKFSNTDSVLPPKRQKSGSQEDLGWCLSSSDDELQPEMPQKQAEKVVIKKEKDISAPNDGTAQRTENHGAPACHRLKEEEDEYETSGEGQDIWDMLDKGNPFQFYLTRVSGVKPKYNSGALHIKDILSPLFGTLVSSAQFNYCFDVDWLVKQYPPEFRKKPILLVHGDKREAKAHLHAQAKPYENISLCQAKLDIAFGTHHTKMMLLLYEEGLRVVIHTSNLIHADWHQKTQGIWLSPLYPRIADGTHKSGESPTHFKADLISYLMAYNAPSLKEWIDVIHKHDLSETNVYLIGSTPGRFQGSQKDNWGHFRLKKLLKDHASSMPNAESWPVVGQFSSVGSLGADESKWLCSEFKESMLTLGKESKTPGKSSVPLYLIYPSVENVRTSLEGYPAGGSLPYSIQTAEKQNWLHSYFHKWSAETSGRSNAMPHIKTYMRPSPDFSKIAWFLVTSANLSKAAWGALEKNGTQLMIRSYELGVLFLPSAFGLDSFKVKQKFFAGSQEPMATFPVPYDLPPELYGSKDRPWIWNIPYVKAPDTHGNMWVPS
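AlphaScreen read-out: signal falls as enzyme removes the 3' tyrosine-FITC from a 5'-biotinylated DNA oligo (15 nM, 5 min, RT). Enzyme was E. coli-made recombinant Tdp1 at 1 nM, exposed to compound for 15 min beforehand; beads 10 ug/ml, 10 min.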
DT40 TDP1 CPT: growth inhibition of DT40 Tdp1-/-;hTDP1 cells with camptothecin (screen for TDP1 inhibitors); Potency, µM (top dose mostly 46.2 µM), for the others: at the highest dose activity change, negative = growth inhibition, usual class: inhibitors; 420,000 compounds, 12% hits; AID 686979; chicken DT40 Tdp1-/-;hTDP1 cells + 20 nM CPT, ATP luminescence, 48 h; also: nearly all actives have a fitted effect of over 55% in size
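Chicken DT40 Tdp1-/- cells complemented with human TDP1, 400 cells/well, exposed to compounds plus 20 nM camptothecin for at least 48 h at 37 C; viability read as ATP content by CellTiter-Glo luminescence.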
PLK1 PBD inh: inhibitors of human PLK1 polo-box domain binding. P53350. Plk1 PBD binding of FITC phosphopeptide, fluorescence polarization. Potency, µM, for the others: max response, negative = inhibition, hits mostly inhibitors. 360,000 compounds, 2.8% hits; also: series mostly up to about 57 µM; nearly all actives have a fitted effect of over 65% in size
TDP1 cell noCPT: qHTS for Inhibitors of human tyrosyl-DNA phosphodiesterase 1 (TDP1): qHTS in cells in absence of CPT | DT40 Tdp1-/- hTDP1 cells, no CPT, ATP luminescence, 48 h | AID 686978, 2013 | 420,000 compounds, 15% hits | Potency, µM (titrated, usually from 46.2 µM), for inactives: top-dose activity change, negative = growth inhibition, most hits filed as inhibitors; also: nearly all actives have a fitted effect of over 55% in size
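Seeded 400 DT40-hTDP1 cells/well (vehicle DMSO, no 20 nM CPT); pinned compounds; ≥48 hr at 37 °C; CellTiter-Glo luminescence as viability measure.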
* = called active by the depositor; u = inconclusive; x = not tested or not shown; [ ] = another dose, or the depositor's remark. Sampled rows, rich in hits. Any-hit rate of the full collection: about 18%. Calls follow the shape of the dose curve; as a rule, active = well fitted curve in the direction sought with a large enough effect; inconclusive = small, poorly fitted or top-dose-only effect, or another doubt; inactive = no such curve, though single readings can be large; an effect the other way counts as inactive or inconclusive. % is scaled to controls: 0 for no effect and ±100 for the full control effect; potency is read from the fitted curve at half-maximal effect.

SMILES	VDR inhibitor	KAT2A inh	TDP1 inh	DT40 TDP1 CPT	PLK1 PBD inh	TDP1 cell noCPT
CCN(Cc1nc2ccccc2c(=O)[nH]1)C(=O)c1cccc(S(=O)(=O)N2CCc3ccccc32)c1	16.8%	-10.3%	1.6%	u	-14.6%	16.4µM*
O=C(NCN1CCN(c2ccccc2F)CC1)c1ccccc1	9.0%	18.1%	4.0%	-14.5%	-0.6%	-0.9%
CCOc1ccccc1NC(=O)C1CCC(=O)N1S(=O)(=O)c1ccc(C)cc1 (stereo not given)	-15.6%	-9.1%	2.3%	20.3%	-6.1%	-4.1%
O=C(Nc1ccc(-c2nc3ccccc3s2)cc1)C1=COCCO1	-13.1%	-5.1%	4.2%	-5.5%	-5.3%	u
CC(C)C[C@@H](CC(=O)N[C@@H](CCCN)CC(=O)N[C@@H]1CCNC[C@H]1C(=O)N[C@H](CC(=O)N[C@@H](CCC(=O)O)CC(=O)O)CC(C)C)NC(=O)[C@@H]1CCCC[C@H]1N	-1.2%	x	6.9%	x	x	x
Cc1csc(NC(=O)CSc2nnc(NC(=O)NC(C)(C)C)s2)n1	-11.0%	-12.8%	-17.3%[0.505 µM]	u	1.1%	u
COC(=O)c1cccc(C(=O)N2CCCC(CCC(=O)N(C)CCc3ccccn3)C2)c1 (stereo not given)	26.8%	u	0.4%	-21.3%	3.8%	9.1%
CCOc1ccc(-c2nc(-c3cccnc3)no2)cc1	-16.8%	-2.6%	4.9%	-25.0%	-5.8%	u
O=C(NCCN1CCN(c2cccc(Cl)c2)CC1)C1COc2ccccc2C1 (stereo not given)	4.2%	0.3%	6.5%	u	x	u
O=C(Nc1c2c(nn1-c1ccc(Cl)cc1)CS(=O)(=O)C2)c1cccc(Cl)c1	-0.4%	-5.4%	2.6%	16.4µM*	x	20.6µM*
COc1cccc(/C=C2/SC(=S)N(CC(=O)Nc3nccs3)C2=O)c1	0.1%	x	1.7%	11.0%	x	-3.2%
O=C(NCCN1CCN(c2ccccc2)CC1)Nc1cccc(Br)c1	-8.4%	-0.2%	7.5%	u	-2.5%	29.1µM*
CC(C)OCCCNC(=O)c1cn(C)c2ccc(S(=O)(=O)N3CCCCCC3)cc2c1=O	1.8%	-1.9%	2.3%	1.7%	x	-24.7%
COc1ccc(C(=O)NNC2=NC(C)(C)Cc3ccccc32)cc1	-2.7%	-2.5%	1.9%	2.5%	-10.8%	-5.7%
COc1cccc(CNC(=O)c2sc3nc(C)cc(C)c3c2-n2cccc2)c1OC	-12.9%	-1.7%	5.7%	23.1µM*	x	u
CN(C)C(=O)c1ccc(/C=C/c2ccnc3ccccc23)cc1	x	x	x	u	x	15.8µM*
COc1cccc(C#Cc2c(C=O)n(C)c3ccccc23)c1	-2.9%	-1.5%	17.8µM*	16.4µM*	4.7%	16.4µM*
CC(C)c1ccccc1NC(=O)c1cccc(NC(=O)c2ccccc2)c1	4.4%	-3.2%	7.0%	16.4µM*	2.1%	u
C/C(=N\N=C1\NC(=O)C(Cc2ccccc2)S1)c1ccccc1 (stereo not given)	6.7%	-17.2%	2.4%	u	29.9µM*	u
Cc1cc(NCCCOC(C)C)n2c(nc3ccccc32)c1C#N	-12.2%	-3.9%	x	u	-3.5%	25.9µM*
O=C(NCC(=O)N(c1cccnc1)C(C(=O)NC1CCCC1)c1ccc(F)cc1)c1ccco1 (stereo not given)	x	-1.8%	-3.1%	x	x	x
COc1ccc(N2C(c3cc(OC)cc(OC)c3)=Cc3ccccc3C2CC(C)=O)cc1 (stereo not given)	x	x	x	u	3.1%	16.4µM*
Cc1cc(NC(=O)CCCN2C(=O)c3cccnc3C2=O)no1	-18.6%	-6.7%	6.9%	20.6µM*	2.99µM*	25.9µM*
Cc1ccnc(NC(=O)c2ccccc2NC(=O)c2ccc(Cl)cc2Cl)c1	-3.0%	-9.1%	1.9%	3.66µM*	-1.9%	1.84µM*
O=C(Nc1cccc(-n2cccn2)c1)C1CCCN(Cc2ccccc2F)C1 (stereo not given)	16.4%	-10.8%	3.0%	20.6µM*	5.6%	u
SMILES	VDR inhibitor	KAT2A inh	TDP1 inh	DT40 TDP1 CPT	PLK1 PBD inh	TDP1 cell noCPT
COc1ccc2c(c1)CC(C(=O)NCCN1CCN(c3cccc(Cl)c3)CC1)CO2 (stereo not given)	2.9%	-8.7%	5.3%	16.4µM*	x	14.6µM*
CC(C)(C)c1ccc(C(=O)C2CCCN(C(=O)c3ccccn3)C2)cc1 (stereo not given)	u	-19.5%	x	9.2µM*	-4.9%	u
C/C=C/c1cnc2c(c1)C(=O)N([C@@H](C)CO)C[C@H](C)[C@@H](CN(C)S(=O)(=O)c1ccc(C)cc1)O2	x	x	x	23.1µM*	-17.7%	23.1µM*
COc1ccc2cc3cc(C(=O)NCc4cccs4)oc3nc2c1	-13.4%	-12.9%	31.6µM*	-24.0%	-8.2%	u
CCNc1ncc2nc(-c3cccc(C#N)c3)c(=O)n(C)c2n1	-10.5%	35.5µM*	x	3.8%	x	-4.2%
CCc1ccc(-n2c(=O)c3c(C)c(C)sc3n(CC(=O)NCC3CCCO3)c2=O)cc1 (stereo not given)	-9.0%	-9.8%	1.2%	9.4%	-9.7%	u
Cc1sc(NC(=O)CN2C(=O)NC3(CCCC3)C2=O)nc1-c1ccc(F)cc1	-16.1%	0.1%	x	u	0.6%	u
CNC(=O)N(O)C1N(/N=C/c2c(F)cccc2Cl)C(=S)SC1(C)C (stereo not given)	18.5%	-18.0%	x	-3.2%	-2.0%	9.1%
COc1ccc(COC(=O)N/N=C2/C[C@@H](O)[C@@H](O)[C@@H]3[C@@H]4C(=O)N(C5CCCCC5)C(=O)[C@H]4CC[C@@H]23)cc1	x	x	5.8%[21 µM]	x	x	x
CC(C)[C@H](NC(=O)C1CC(=O)N(c2ccc(F)cc2)C1)C(=O)N1CCCCC1 (stereo not given in full)	u	0.2%	0.4%	u	3.36µM*	u
Cc1ccc(NC(=O)Cn2c(-c3nonc3N)nc3ccccc32)cc1C	-8.3%	-4.6%	0.4%[12.3 µM]	u	x	u
CCC1(C)Cc2c(sc3nc(SC)n(Cc4ccccc4)c(=O)c23)CO1 (stereo not given)	10.3%	-3.5%	7.0%	13µM*	-3.8%	13µM*
COc1ccc(-c2nnc3ccc(SC(C)C)nn23)cc1OC	-9.5%	x	3.2%	10µM*	x	12.6µM*
COc1ccc2ccccc2c1/C=N/Nc1ccc(Cl)c(C(=O)O)c1	4.4%	-5.7%	5.6%	5.4%	u	-27.2%
CCOC(=O)C1=C(C)N(C)C(=O)NC1c1ccccc1OC (stereo not given)	-6.6%	-11.0%	-3.3%	u	-9.1%	-29.3%
Cn1c(=O)c2[nH]c(SCCN3CCOCC3)nc2n(C)c1=S	28.2µM*	x	x	u	26.7µM*	-10.1%
C[C@@H]1CN([C@H](C)CO)C(=O)CCCn2nncc2CO[C@@H]1CN(C)C(=O)Nc1ccc(N2CCCCC2)cc1	x	x	x	2.9%	-8.9%	u
CCCC[P+](CCCC)(CCCC)Cc1ccc(NC(=O)[C@@H](Cc2ccc3ccccc3c2)NC(=NC2CCCCC2)NC2CCCCC2)cc1	3.0%	-6.4%	14.3%	13.3µM*	x	16.8µM*

High-throughput results: PubChem, National Center for Advancing Translational Sciences (NCATS)
